Screens: PubChem BioAssay, The Scripps Research Institute Molecular Screening Center
Sampled rows, rich in hits. Any-hit rate of the full collection: about 1.1%.
HTR5A ag = HTR5A agonists in luminescence cell assay, primary screen, counter-screen for OPRM1-OPRD1 heterodimer agonist project, full-deck HTS | hit rate 0.61% among 340,000 | AID 504692, 2011 | activation, % at 9.3 µM | cell-based | 5-hydroxytryptamine receptor 5A (Homo sapiens), P47898; in the data active = activation mostly above about 9.5%, no sharp cut-off; inactive = mostly below about 7.6%
MOR-DOR inv ag = inverse agonists of MOR-DOR heterodimerization, primary screen, cell-based, luminescence. cell-based MOR-DOR heterodimer luminescence, inverse agonism. inhibition, % at 9.3 µM. hit rate 0.21% among 340,000; in the data active = inhibition above about 22%, passing the limit was not always enough
Target sequence (P35372 whole entry, looked up): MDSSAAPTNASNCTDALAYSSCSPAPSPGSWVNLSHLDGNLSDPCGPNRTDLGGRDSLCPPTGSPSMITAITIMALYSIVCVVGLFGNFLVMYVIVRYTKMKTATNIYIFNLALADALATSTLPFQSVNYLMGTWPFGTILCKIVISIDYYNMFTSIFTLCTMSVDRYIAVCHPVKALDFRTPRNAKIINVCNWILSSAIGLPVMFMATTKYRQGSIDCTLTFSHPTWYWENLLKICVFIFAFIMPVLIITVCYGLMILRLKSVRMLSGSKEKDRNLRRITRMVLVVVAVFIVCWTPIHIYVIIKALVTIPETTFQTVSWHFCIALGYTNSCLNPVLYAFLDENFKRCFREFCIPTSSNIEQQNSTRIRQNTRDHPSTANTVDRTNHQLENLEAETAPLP
Target sequence (P41143 whole entry, looked up): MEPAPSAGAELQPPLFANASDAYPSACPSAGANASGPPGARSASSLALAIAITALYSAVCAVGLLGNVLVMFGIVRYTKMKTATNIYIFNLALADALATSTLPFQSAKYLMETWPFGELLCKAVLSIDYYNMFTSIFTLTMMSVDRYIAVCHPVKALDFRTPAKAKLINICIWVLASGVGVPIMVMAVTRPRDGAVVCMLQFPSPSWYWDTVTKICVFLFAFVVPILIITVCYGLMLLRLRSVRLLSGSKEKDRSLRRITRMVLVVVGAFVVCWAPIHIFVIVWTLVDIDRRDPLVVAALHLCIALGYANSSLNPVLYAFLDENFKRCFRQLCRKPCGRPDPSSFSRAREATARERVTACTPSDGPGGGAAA
OPRM1-OPRD1 ag = agonists of OPRM1-OPRD1 heterodimerization, primary screen, cell-based, luminescence. cells. hit rate 0.3% among 340,000. AID 504326, 2011. Mu-type opioid receptor (Homo sapiens) + Delta-type opioid receptor (Homo sapiens), …. activation, % at 9.3 µM; in the data active = activation above about 18%
HTR5A inv ag = HTR5A inverse agonists in luminescence cell assay, primary screen, counter-screen for OPRM1-OPRD1 heterodimer inverse agonist project, full-deck HTS | 5-hydroxytryptamine receptor 5A (Homo sapiens), P47898 | HTR5A cell line, inverse agonism | inhibition, % at 9.3 µM | hit rate 0.083% among 340,000 | AID 504634, 2011; in the data active = inhibition mostly above about 23%, no sharp cut-off; inactive = mostly below about 18%
A number is an active result; i = inactive.

SMILES	HTR5A ag	MOR-DOR inv ag	OPRM1-OPRD1 ag	HTR5A inv ag
O=S(=O)(Nc1ccc2ccccc2n1)c1ccccc1	i	i	i	i
COc1ccc(NS(=O)(=O)c2cccc(C(=O)NCc3ccccc3CN3CCCC3)c2)cc1	12	i	i	i
COC(=O)NNC(=O)c1ccc(Cl)cc1Cl	i	i	i	i
CN(C(=O)c1ccc(NC(=O)Cc2ccc(NC(=O)C3CCCN(C(=O)CCc4ccccc4)C3)cc2)cc1)C1CCCC1 (stereo not given)	i	i	i	i
C=CCN1C(=O)/C(=N/n2cnnc2)c2ccccc21	i	45.9	i	i
COc1ccc(C(=O)c2sc3nc(-c4ccccc4)ccc3c2N)cc1OC	17.8	i	i	i
Cc1cc(C(=O)NC2CCCCCCC2)ccc1[N+](=O)[O-]	i	i	i	i
NC(=O)C1CCN(C(=O)c2ccccc2SCC(=O)NCC2CCCCC2)CC1	i	i	i	i
CCCc1nc(C)cc(N2CCN(c3ccccc3)CC2)n1	9.6	i	i	i
CCCn1c(CCC(=O)O)nc2cc(S(N)(=O)=O)ccc21	i	i	i	i
CN(CCO)c1cc(N(C)CCO)c([N+](=O)[O-])cc1[N+](=O)[O-]	11.7	i	i	i
N/C(=N\OC(=O)CC1CCCCC1)c1ccc(Cl)cc1	i	i	i	i
Cc1ccc2nc(Cl)c3nnnn3c2c1	i	38.2	i	i
Cc1nn(-c2ccccc2)c(Cl)c1CN(C(=O)CCl)c1ccc(Cl)cc1	49.5	i	67.5	i
CC(C)[C@H](NC(=O)c1ccccc1)C(=O)OCC(=O)Nc1ccc(S(=O)(=O)N2CCOCC2)cc1	i	i	i	i
CCOc1ccc(-c2nnc(NC(=O)CCCOc3cccc(C)c3)o2)cc1	13	i	i	i
COc1ccc(/C=C2/SC(=S)N(CCC(=O)N3CCN(C)CC3)C2=O)cc1	13.6	i	i	i
CCc1nnc(N2CCN(c3ncnc4c3oc3ccccc34)CC2)s1	i	i	i	i
COc1ccc(-c2csc(NC(=O)C3=NN(c4ccccc4)C(=O)CC3)n2)cc1	10	i	i	i
CC(C)(C)OC(=O)N1CCC[C@H]1C(=O)Nc1ccc(C#N)cc1	9.6	i	i	i
O=C(NC(C(=O)O)c1ccccc1)c1ccc(S(=O)(=O)N2CCOCC2)cc1 (stereo not given)	12.0	i	i	i
O=C(CN1C(=O)NC2(CCCC2)C1=O)N1CCN(S(=O)(=O)c2ccccc2F)CC1	i	i	i	i
CC1CCC2(CC1)NC(=O)N(NC(=O)c1cc3ccccc3o1)C2=O (stereo not given)	i	i	i	i
Cc1cc(-c2ccc(C)c(S(=O)(=O)N3CCN(c4ccccn4)CC3)c2)on1	i	i	i	i
CCOC(=O)c1cc(NC(=O)CSc2nnc(CN3CCOCC3)n2C)ccc1Cl	i	i	i	i
SMILES	HTR5A ag	MOR-DOR inv ag	OPRM1-OPRD1 ag	HTR5A inv ag
Cc1ccc2nc(NC(=O)CSCc3ccccc3)sc2c1	10	i	i	i
Cc1c(C)c2c(OCC(=O)N[C@@H](CC(C)C)C(=O)O)cc3c(c2oc1=O)CCC(C)(C)O3	i	i	i	i
Cc1cccc(N(C)C(=O)CN(C)S(=O)(=O)c2ccc3c(c2)c(=O)n(C)c(=O)n3C)c1	12.5	i	i	i
O=C1NC2(CCCCC2)C(=O)N1CC(=O)N1CCc2ccccc21	11	i	i	i
CC1Nc2ncnc(N3CCN(c4ccccc4)CC3)c2N(Cc2ccc(Br)cc2)C1=O (stereo not given)	i	71	i	69
O=C(CNC1CCCCCC1)c1cccs1	i	33	i	i
O=C(CN1C(=O)NC2(CCCC2)C1=O)N1CCN(S(=O)(=O)c2ccccc2[N+](=O)[O-])CC1	9.5	i	i	i
Cc1ccc(S(=O)(=O)c2nc(S(C)(=O)=O)sc2N2CCOCC2)cc1	i	i	i	i
CC(C)Oc1ccccc1-c1nc(SCC(=O)O)n[nH]1	12.3	i	i	i
COc1cccc(C(=O)Nc2ccc(NC(=O)c3cc4ccccc4o3)c(OC)c2)c1	13	i	i	i
CC1(C)OC2OC3C(CNCCO)OC(c4ccccc4)OC3C2O1 (stereo not given)	i	i	i	i
CCN(CC)c1ccc2cc(-c3nc4ccccc4[nH]3)c(=O)oc2c1	i	i	i	i
CC(=O)Nc1ccc(S(=O)(=O)NC2(C(F)(F)F)NC(=O)N(C3CCCCC3)C2=O)cc1 (stereo not given)	10	i	i	i
CCOC(=O)/C=C1/SCC(=O)N1CC(=O)NC12CC3CC(CC(C3)C1)C2	10	i	i	i
COc1ccc(Oc2ncc(CN3CCN(c4ccccc4)CC3)s2)cc1	10	i	i	i
O=C(Nc1nc(-c2cc(F)ccc2F)cs1)C1=NN(c2ccccc2)C(=O)CC1	i	i	i	i
CN(CCNC(=O)C1CCN(c2ncnc3c2nc2n3CCCCC2)CC1)Cc1ccccc1	11.1	i	i	i
CCN1/C(=C/c2ccc3ccccc3[n+]2CC)C=Cc2ccccc21	i	i	i	43
CS(=O)(=O)NCCSc1cc(C(F)(F)F)nc2ccccc12	11.8	i	i	i
Nc1nc(Cl)cc(N2CCC(c3cc(-c4ccc(Cl)cc4)n[nH]3)CC2)n1	14	i	i	i
CCOC(=O)C1CCCN(CCc2ccccc2)C1 (stereo not given)	i	i	i	i
Cc1ccc2nc(SCC(=O)NCc3ccc4c(c3)OCO4)nc(=O)n2c1	i	i	i	i
CCOc1ccc(-c2nc(S(=O)(=O)c3ccccc3)c(N3CCC(C(N)=O)CC3)o2)cc1	i	i	i	i
COCCN1CC(C(=O)NCCc2nc(C)c(C)s2)CCC1=O (stereo not given)	i	i	i	i
Cc1c(C(=O)Nc2nc3ccccc3[nH]2)oc2ccccc12	11.0	i	i	i
SMILES	HTR5A ag	MOR-DOR inv ag	OPRM1-OPRD1 ag	HTR5A inv ag
CC1Nc2ncnc(N3CCOCC3)c2N(Cc2ccccc2)C1=O (stereo not given)	i	i	i	i
CCCN1CCC(N(CCc2ccccc2)Cc2ccccc2)CC1	i	i	i	i
CC(=N)c1c(O)cc(C)oc1=O	i	i	i	i
O=C(CN1C(=O)C2C3CCC(C3)C2C1=O)OCC(=O)c1ccc(Br)cc1 (stereo not given)	i	i	i	i
COc1cc(/C=C2\N=C3CCCCCN3C2=O)ccc1O	i	i	i	i
CC(=O)Nc1cccc(C(=O)OCC(=O)Nc2ccc(Cl)cn2)c1	i	i	i	i
O=C(CSc1nc2ccccc2n1S(=O)(=O)c1ccccc1)N1CCCC1	i	i	i	i
O=S1(=O)N[C@@H](Cc2ccccc2)COc2cc(Br)ccc21	i	i	i	i
COc1c(F)c(F)c(C(=O)Nc2ccc(N3CCN(Cc4ccccc4)CC3)cc2)c(F)c1F	9.8	i	i	i
O=C(O)c1cccc(Nc2ccncc2[N+](=O)[O-])c1	i	i	i	i
Cc1ccc(Nc2cc(C)nn2-c2nc(C)cc(=O)[nH]2)cc1	i	55	i	i
Cc1cccc2sc(NNC(=O)c3ccc(S(=O)(=O)N4CC(C)CC(C)C4)cc3)nc12 (stereo not given)	15	i	23	i
CCN(CC)S(=O)(=O)c1ccc(NC(=O)CCN2C(=O)C3CC=CCC3C2=O)cc1 (stereo not given)	i	i	i	i
